This is an account of results in PubChem BioAssay AID1304 (The Scripps Research Institute Molecular Screening Center, 2008).

Among all 220,000 compounds or so, about 800 (0.36%) were called active. The sample holds actives, similar compounds and a random draw of the others, so the mix is not that of the screen. Rule as the data show it: active = activation above about 33% (passing the limit was not always enough); inactive = the rest.

In this test the target is Neuropeptide Y receptor type 1 (Homo sapiens) (UniProt P25929). As to the kind of experiment: activation enhancers of human NPY-Y1 – cell-based, primary screen (AID 1304).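 Also: cells stimulated with NPY at EC10 then isoproterenol at EC100; 0% = low agonist plus stimulus and 100% = saturating agonist plus stimulus.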 As to conditions: NPY-Y1 expressing cells, potentiator/agonist activation; at 3.6 µM; hits give high values.
Chain of Neuropeptide Y receptor type 1 (Homo sapiens) (P25929 whole entry, looked up): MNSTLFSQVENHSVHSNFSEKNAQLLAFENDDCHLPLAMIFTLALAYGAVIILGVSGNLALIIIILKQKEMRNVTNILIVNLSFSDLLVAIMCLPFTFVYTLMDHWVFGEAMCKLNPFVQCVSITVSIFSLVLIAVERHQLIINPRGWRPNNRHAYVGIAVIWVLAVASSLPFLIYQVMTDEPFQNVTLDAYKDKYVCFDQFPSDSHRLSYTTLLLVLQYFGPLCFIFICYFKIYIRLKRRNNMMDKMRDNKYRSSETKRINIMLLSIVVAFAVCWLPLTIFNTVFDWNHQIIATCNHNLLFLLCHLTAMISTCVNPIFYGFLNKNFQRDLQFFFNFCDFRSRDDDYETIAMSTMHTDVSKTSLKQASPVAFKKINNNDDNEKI
As for `COC(=O)c1sccc1NC(=S)Nc1ccc(C)cc1`, the activation is -0.64% (inactive).
The result for `CN1C(=O)c2ccccc2C(C(=O)NCCCN2CCCC2)C1c1c[nH]c2ccccc12` (stereo unspecified) reads 51.1% (active); that for `CC(C)(O)C#Cc1ccc(C(=O)N2CCC(C(N)=O)(N3CCCCC3)CC2)cc1`, 4.73% (inactive); that for `COc1ccc2[nH]c(=S)cc(C)c2c1`, -18.7% (inactive).
Then `CCOC(=O)C1(CC2CCCCO2)CCN(Cc2nc(-c3cccs3)oc2C)CC1` (stereo unspecified), with 1.86% (inactive); and `COC(=O)c1sc(-c2ccc(C(C)(C)C)cc2)cc1NC(=O)/C=C/C(=O)O`, with 51.4% (active).
The result for `CCCOCC(O)CC(CC)C(=O)NNC(=S)Nc1ccccc1` (stereo unspecified) reads -8.03% (inactive); that for `CC1(C)CC(=O)C=C(N2CCOCC2)C1`, 11.6% (inactive); that for `O=S(=O)(Nc1ccccn1)c1cccc(S(=O)(=O)c2ccc(Cl)cc2)c1`, -10.4% (inactive).
Consider `O=C(NC1CCN(Cc2ccccc2)CC1)c1ccc(Oc2cc(Cl)cc(Cl)c2)o1`, for which the activation is 2.83% (inactive).
The result for `COc1ccc2[nH]c3ccc(OC)cc3c2c1` reads 64.7% (active).
Then `COC(=O)C1=C(C(=O)OC)C2(OC1c1ccc(Br)cc1)C(=O)c1ccccc1C2=O` (stereo unspecified), with 2.63% (inactive); and `O=C(Nc1nnc(Cc2ccc(Cl)cc2)s1)c1ccncc1`, with -10.8% (inactive); and `COCCNC(=O)/C(C#N)=C/c1nc(N(C)C)n(-c2ccc(F)cc2)c1Cl`, with 0.95% (inactive).
Then `CC(=O)c1ccc(NC(=O)Nc2ccc([N+](=O)[O-])cc2C)cc1`, with -8.87% (inactive).
For the molecule `COC(=O)c1c(C(=O)OC)c2n(c1C)CCS2`, the activation is -0.93% (inactive).
Then `O=C(CN1CCN(c2ccc(O)cc2)CC1)Nc1cc(S(=O)(=O)N2CCOCC2)ccc1Cl`, with -5.24% (inactive); and `O=C(NCc1ccccc1)C1=C[C@@H](c2ccc(C(F)(F)F)cc2)C[C@@H](OCc2ccc(CO)cc2)O1`, with -2.07% (inactive).
The result for `Cc1cc(C)c(NC(=O)C[N+](C)(C)CC(O)COc2cccc3ccccc23)c(C)c1` (stereo unspecified) reads 86.4% (active); that for `CCc1ccc2nc(Nc3ncc(C(C)=O)c(C)n3)nc(C)c2c1`, 9.28% (inactive).
As to `CN(C)CCCN(C(=O)COc1ccccc1)c1nc2c(Cl)cccc2s1`, the activation was -13.9% (inactive).
